For experiment [1], the system named is Wnt5a (protein binding on small-molecule microarray). Put plainly: small molecules binding Wnt5a protein – biophysical, small-molecule microarray, 635/667 nm fluorescence, primary screen (AID 1142).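 Further: fluorescence read at 667 nm with signal to noise per printed feature.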 Conditions: 635 nm fluorescence, higher = more signal.
Experiment [2] in a line: ATP-based viability of Huh7 replicon cells – cell-based, CellTiter-Glo luminescence, basal, 48 h, cytotoxicity control for HCV replication inhibitor project, primary screen (AID 1143).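 Further: Huh7 hepatoma cells carrying a hepatitis C replication reporter with no stimulus; test concentration not given here.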 Particulars: higher = more signal, called active from +8 up or from −8 down. Background: A replicon is a self-replicating genome or part of one, used to study replication in cells.
Experiment [3] is described as follows: Pseudomonas biofilm growth suppression – PAO1 strain, BacTiter-Glo luminescence, LB-PBS, primary screen (AID 1144). Particulars: P. aeruginosa PAO1 biofilm, 12 h, higher = more signal.
Experiment [4] in a line: basal CRE-LacZ reporter activity in PC12 – cell-based, unstimulated, primary screen (AID 1145). Conditions: no forskolin, luminescence, 4.5 h, higher = more signal, called active from +8 up or from −8 down.
The nature of experiment [5]: forskolin-driven CRE-LacZ activity in PC12 – cell-based, CRE-LacZ reporter, forskolin-stimulated, primary screen (AID 1146).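 Further: PC12 cells with 6xCRE LacZ reporter stimulated by forskolin 10 µM; beta-galactosidase reporter signal reflecting CREB driven transcription.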 Particulars: luminescence, 4.5 h, higher = more signal, called active from +8 up or from −8 down.
In experiment [6] the target is Streptavidin (Streptomyces avidinii) (UniProt P22629). Briefly: compounds binding control protein streptavidin – biophysical, small-molecule microarray, 635/667 nm fluorescence, artefact control for SMM compound annotation, primary screen (AID 1147).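 Further: signal reflects streptavidin binding to arrayed compounds as a control protein.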 Particulars: higher = more signal.
A short description of experiment [7]: probe aInhba binding on compound microarray – biochemical, small-molecule microarray, 635/667 nm fluorescence, primary screen (AID 1148).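 Further: score merges 667nm spot fluorescence with signal-to-noise for antibody binding to printed compounds.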 Particulars: higher = more signal.
Experiment [8] concerns the target Torsin-1A (Homo sapiens) (UniProt O14656). Briefly: TOR1A wild-type binding on microarray – cell lysate, small-molecule microarray, lysate, 635/667 nm, primary screen (AID 1149). Particulars: COS7 hTOR1A-WT lysate, 635 nm fluorescence, higher = more signal.
The target is the same in experiment [9]. Briefly: torsin A mutant lysate binding on microarrays – cell lysate, small-molecule microarray, COS7 lysate, 635/667 nm fluorescence, primary screen (AID 1150).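 Further: score pools 667 nm emission and signal to noise measuring lysate protein binding.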 Particulars: COS7 hTOR1A mutant lysate, 635 nm fluorescence, higher = more signal.
In experiment [10] the test system is Sonic hedgehog protein (Shh). Put plainly: Sonic hedgehog microarray binding compounds – biochemical, small-molecule microarray, 635/667 nm fluorescence, primary screen (AID 1151).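 Further: Shh protein binding to compounds spotted on small-molecule microarray slides; score combines spot fluorescence intensity with signal-to-noise across triplicate slides.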 Conditions: 635 nm fluorescence, higher = more signal.

SMILES strings stand for the structures. Activity calls are given as the source filed them. Unless noted, how the calls were made is not given here.

Chain of Torsin-1A (Homo sapiens) (O14656 whole entry, looked up): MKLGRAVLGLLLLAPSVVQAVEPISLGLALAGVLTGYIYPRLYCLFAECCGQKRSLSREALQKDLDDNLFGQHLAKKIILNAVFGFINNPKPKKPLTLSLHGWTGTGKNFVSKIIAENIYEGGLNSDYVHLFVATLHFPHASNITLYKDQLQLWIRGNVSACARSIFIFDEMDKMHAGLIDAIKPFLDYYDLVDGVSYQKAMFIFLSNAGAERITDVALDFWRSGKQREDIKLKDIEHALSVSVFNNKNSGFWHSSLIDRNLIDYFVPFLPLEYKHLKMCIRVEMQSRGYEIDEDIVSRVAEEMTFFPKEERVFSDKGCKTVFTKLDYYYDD
Chain of Streptavidin (Streptomyces avidinii) (P22629 whole entry, looked up): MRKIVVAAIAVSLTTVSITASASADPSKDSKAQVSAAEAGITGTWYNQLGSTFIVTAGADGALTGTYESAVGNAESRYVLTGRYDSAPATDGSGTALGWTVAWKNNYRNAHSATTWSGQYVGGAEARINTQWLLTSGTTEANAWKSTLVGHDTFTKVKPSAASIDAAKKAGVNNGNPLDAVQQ

With `O=C1OCCC/C=C\[C@H]2OC34C=CCN(c5ccc6ccccc6c5)C(=O)[C@H]3N(CCCCCCO)C(=O)[C@@H]4C12` (stereo not given in full), the composite z-score in experiment [1] is -0.694; in experiment [6] it was -1.1; in experiment [7], -0.128; with Torsin-1A (Homo sapiens) [8], -1.12; with Torsin-1A (Homo sapiens) [9], -1.2; in [10] it was -0.0305. Besides, the z-score in experiment [2] is 0.117 (inactive); in experiment [3], -1.7 (inactive); in [4], 0.61 (inactive); in experiment [5], -0.677 (inactive).
As for `COc1ccc(CCNC(=O)[C@@H]2c3ccccc3C(=O)N(C3Cc4ccccc4C3)[C@H]2c2ccc(CO)cc2)cc1`, the composite z-score in [1] is -0.062; in experiment [6], -0.217; in [7], -0.0448; in the experiment with Torsin-1A (Homo sapiens) [8], 0.0114; in the experiment with Torsin-1A (Homo sapiens) [9], 0.067; in experiment [10], 0.13. Also, the z-score in [2] is -0.221 (inactive); in experiment [3] it was -0.17 (inactive); in [4], -0.0888 (inactive); in [5], -1.01 (inactive).
On to `CCOC(=O)[C@H]1C/C=C/C[C@H](C(=O)OCC)C(=O)O[C@H]2[C@@H](OC)O[C@H](CO)[C@@H](OC(=O)Nc3cccc(F)c3)[C@@H]2OC1=O`, for which the composite z-score in experiment [1] is 0.39; in experiment [6], 0.555; in experiment [7] it was 0.83; in the experiment with Torsin-1A (Homo sapiens) [8] it was -0.24; with Torsin-1A (Homo sapiens) [9], 0.118; in [10], 0.849. In addition, the z-score was -6.52 (inactive) in experiment [2], -0.509 (inactive) in experiment [3], 0.765 (inactive) in experiment [4] and -0.848 (inactive) in experiment [5].
For `C=C(CCCC)/C(=C/C[C@@H](OC(C)=O)c1ccccc1OCCO)c1cnc2ccccc2c1`, the composite z-score in experiment [1] is 0.0953; in experiment [6], -0.0227; in experiment [7], -0.0736; with Torsin-1A (Homo sapiens) [8], 1.11; with Torsin-1A (Homo sapiens) [9] it was -0.438; in [10] it was 1.02. Moreover, the z-score is -1.6 (inactive) in experiment [2], -0.131 (inactive) in experiment [3], 2.02 (inactive) in [4] and -0.185 (inactive) in experiment [5].
Regarding `O=C1OCC=C[C@H]2OC34C=CCN(c5ccc6ccccc6c5)C(=O)[C@H]3N(CCCCCCO)C(=O)[C@@H]4[C@@H]12` (stereo not given in full), the composite z-score is -0.565 in [1]; -0.719 in experiment [6]; -0.018 in experiment [7]; 1.62 in the experiment with Torsin-1A (Homo sapiens) [8]; -1.69 with Torsin-1A (Homo sapiens) [9]; -0.749 in [10]. Further, the z-score in experiment [2] is 0.165 (inactive); in experiment [3], 3.31 (inactive); in experiment [4] it was 0.471 (inactive); in experiment [5], -0.0042 (inactive).
Turning to `COc1ccc([Si](C)(C)[C@H]2[C@H](CCO)O[C@@]3(C(=O)N(C)c4c(Br)cc(C)cc43)[C@@H]2C)cc1`, the composite z-score in experiment [1] is -0.0092; in experiment [6], 0.0036; in [7], -0.0523; with Torsin-1A (Homo sapiens) [8], 1.15; with Torsin-1A (Homo sapiens) [9], 0.105; in [10], 1.29. Besides, the z-score in experiment [2] is -8.05 (active); in experiment [3] it was -1 (inactive); in experiment [4], 15.2 (active); in [5], -3.2 (inactive).
As to `[N-]=[N+]=NCc1ccccc1[C@@H]1OC(c2ccc(OCCCO)cc2)=N[C@]1(Cc1ccccc1N=[N+]=[N-])C(=O)N1CCOCC1`, the composite z-score in experiment [1] is 1.11; in experiment [6], 1.57; in experiment [7] it was 0.636; with Torsin-1A (Homo sapiens) [8], 0.308; with Torsin-1A (Homo sapiens) [9] it was 0.898; in experiment [10] it was -0.284. Further, the z-score was -1.61 (inactive) in [2], 0.103 (inactive) in experiment [3], 1.78 (inactive) in experiment [4] and -0.514 (inactive) in experiment [5].
In the case of `C=C(COC)/C(=C/C[C@@H](OC(C)=O)c1ccc(OCCO)cc1)c1cc(C(=O)OC)ccc1OC`, the composite z-score was 0.969 in experiment [1]; -0.0154 in experiment [6]; 0.0154 in [7]; 0.518 with Torsin-1A (Homo sapiens) [8]; 0.672 in the experiment with Torsin-1A (Homo sapiens) [9]; 1.57 in [10]. The z-score in [2] is -0.21 (inactive); in experiment [3], -0.201 (inactive); in experiment [4], 1.82 (inactive); in experiment [5], 1.96 (inactive).
In the case of `O=C1OCCC=C[C@H]2OC34C=CCN(CCN5CCOCC5)C(=O)[C@H]3N(CCCCCCO)C(=O)[C@@H]4C12` (stereo not given in full), the composite z-score was -0.0312 in [1]; -0.393 in experiment [6]; -0.179 in experiment [7]; 0.811 with Torsin-1A (Homo sapiens) [8]; -0.839 with Torsin-1A (Homo sapiens) [9]; 0.65 in [10]. In addition, the z-score is 0.18 (inactive) in experiment [2], -0.134 (inactive) in experiment [3], 1.55 (inactive) in experiment [4] and 0.0231 (inactive) in experiment [5].
On to `C=CCNC(=O)[C@@H]1[C@H]2C(=O)O[C@H](c3ccccc3)[C@H](c3ccccc3)N2[C@H](c2ccc(OCCO)cc2)[C@@]12C(=O)Nc1ccc(C#CCCO)cc12`, for which the composite z-score in [1] amounted to 0.847; in [6], 1.6; in experiment [7], 1.15; in the experiment with Torsin-1A (Homo sapiens) [8] it was 1.26; in the experiment with Torsin-1A (Homo sapiens) [9], 1.17; in experiment [10], 1.59. In addition, the z-score was -0.625 (inactive) in [2], -0.796 (inactive) in experiment [3], -0.141 (inactive) in experiment [4] and -0.118 (inactive) in [5].
With `COc1ccc([Si](C)(C)[C@H]2[C@H](CC(=O)N3Cc4ccccc4C[C@H]3CO)O[C@@]3(C(=O)N(Cc4ccc(N5CCC5=O)cc4)c4ccccc43)[C@@H]2C)cc1`, the composite z-score in [1] is 0.66; in experiment [6], 0.679; in experiment [7] it was 0.256; in the experiment with Torsin-1A (Homo sapiens) [8] it was 1.27; in the experiment with Torsin-1A (Homo sapiens) [9], 0.574; in experiment [10] it was 1.85. In addition, the z-score in [2] is -6.48 (inactive); in [3], 0.522 (inactive); in [4], 0.656 (inactive); in [5] it was -0.317 (inactive).
For `COC(=O)[C@@]1(Cc2ccc(OC)cc2)[C@H]2c3cc(C(=O)N4CCCC4)n(Cc4ccsc4Br)c3C[C@H]2CN1C(=O)c1ccccc1`, the composite z-score in experiment [1] is 0.0185; in [6] it was 0.161; in [7] it was 0.19; with Torsin-1A (Homo sapiens) [8] it was -0.34; with Torsin-1A (Homo sapiens) [9], 0.185; in [10], -0.658. Moreover, the z-score in experiment [2] was -3.29 (inactive); in experiment [3], 0.674 (inactive); in experiment [4], 1.72 (inactive); in experiment [5], 46.9 (active).
With `COc1ccc(C(=O)Nc2ccc(CN3C(=O)[C@@]4(O[C@@H](CC(=O)N5CCC[C@H]5CO)[C@H]([Si](C)(C)c5ccc(OC)cc5)[C@H]4C)c4ccccc43)cc2)cc1`, the composite z-score in experiment [1] turned out to be 0.553; in [6] it was 0.648; in experiment [7], 0.0074; with Torsin-1A (Homo sapiens) [8], 0.826; with Torsin-1A (Homo sapiens) [9], 0.797; in experiment [10], 1.66. Moreover, the z-score in [2] is -1.38 (inactive); in [3], -1.34 (inactive); in experiment [4], 1.88 (inactive); in [5], -0.0184 (inactive).
Regarding `COCCOC(=O)N1C(=O)[C@@]2(c3cc(C#CC4(O)CCCCCC4)ccc31)[C@H](c1ccc(O)cc1)N1[C@H](c3ccccc3)[C@H](c3ccccc3)OC(=O)[C@H]1[C@@H]2C(=O)Nc1nc2ccccc2s1`, the composite z-score in experiment [1] was 0.513; in experiment [6], 1.19; in [7] it was 0.741; with Torsin-1A (Homo sapiens) [8], 0.549; with Torsin-1A (Homo sapiens) [9], 0.821; in experiment [10], 1.35. Moreover, the z-score in [2] is -0.073 (inactive); in experiment [3], 0.505 (inactive); in experiment [4], 1.42 (inactive); in experiment [5], 4.93 (inactive).

Values taken from PubChem BioAssay.
